Of roughly 7,900 targets only a part is listed; those with a hit were picked by preference. About 0.6% of all pairs of compound and target were hits. Values without a mark were called inactive.

Sequence of UniProt Q8N9F7 (Q8N9F7 whole entry, looked up): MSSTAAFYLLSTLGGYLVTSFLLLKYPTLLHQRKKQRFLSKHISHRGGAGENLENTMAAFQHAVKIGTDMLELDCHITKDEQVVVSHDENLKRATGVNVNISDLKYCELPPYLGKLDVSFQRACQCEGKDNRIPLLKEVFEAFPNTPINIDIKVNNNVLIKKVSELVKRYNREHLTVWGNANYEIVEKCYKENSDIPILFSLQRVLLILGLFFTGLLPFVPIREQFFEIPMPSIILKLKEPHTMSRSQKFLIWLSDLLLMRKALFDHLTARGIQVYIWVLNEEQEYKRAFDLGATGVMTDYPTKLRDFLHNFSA
Sequence of UniProt Q9UJY4 (Q9UJY4 whole entry, looked up): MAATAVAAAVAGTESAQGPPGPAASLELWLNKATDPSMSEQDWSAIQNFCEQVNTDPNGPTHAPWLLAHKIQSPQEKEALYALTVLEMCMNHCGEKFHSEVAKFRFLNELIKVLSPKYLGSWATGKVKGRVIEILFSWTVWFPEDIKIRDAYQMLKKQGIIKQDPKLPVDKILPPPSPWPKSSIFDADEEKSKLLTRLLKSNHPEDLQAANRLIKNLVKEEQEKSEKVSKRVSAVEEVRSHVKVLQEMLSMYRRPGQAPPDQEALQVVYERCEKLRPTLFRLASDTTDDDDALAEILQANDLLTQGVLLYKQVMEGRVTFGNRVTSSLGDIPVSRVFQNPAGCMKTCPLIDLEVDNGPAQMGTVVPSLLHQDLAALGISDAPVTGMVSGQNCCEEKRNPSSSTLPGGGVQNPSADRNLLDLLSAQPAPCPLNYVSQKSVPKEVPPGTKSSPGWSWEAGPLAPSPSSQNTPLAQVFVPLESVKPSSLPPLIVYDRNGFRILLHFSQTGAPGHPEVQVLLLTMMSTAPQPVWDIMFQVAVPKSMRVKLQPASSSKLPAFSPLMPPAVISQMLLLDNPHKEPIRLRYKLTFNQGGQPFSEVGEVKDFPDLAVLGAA
Sequence of UniProt P0CL80 (P0CL80 whole entry, looked up): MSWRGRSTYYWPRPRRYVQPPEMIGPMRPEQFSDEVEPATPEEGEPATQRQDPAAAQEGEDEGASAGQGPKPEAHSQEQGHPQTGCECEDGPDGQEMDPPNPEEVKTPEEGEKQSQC
Sequence of UniProt Q9H4G4 (Q9H4G4 whole entry, looked up): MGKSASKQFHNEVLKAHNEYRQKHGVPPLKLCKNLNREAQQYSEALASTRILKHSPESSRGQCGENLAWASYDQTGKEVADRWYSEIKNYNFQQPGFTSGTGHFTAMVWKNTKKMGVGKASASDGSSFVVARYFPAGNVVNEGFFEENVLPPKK
Sequence of UniProt Q9UK99 (Q9UK99 whole entry, looked up): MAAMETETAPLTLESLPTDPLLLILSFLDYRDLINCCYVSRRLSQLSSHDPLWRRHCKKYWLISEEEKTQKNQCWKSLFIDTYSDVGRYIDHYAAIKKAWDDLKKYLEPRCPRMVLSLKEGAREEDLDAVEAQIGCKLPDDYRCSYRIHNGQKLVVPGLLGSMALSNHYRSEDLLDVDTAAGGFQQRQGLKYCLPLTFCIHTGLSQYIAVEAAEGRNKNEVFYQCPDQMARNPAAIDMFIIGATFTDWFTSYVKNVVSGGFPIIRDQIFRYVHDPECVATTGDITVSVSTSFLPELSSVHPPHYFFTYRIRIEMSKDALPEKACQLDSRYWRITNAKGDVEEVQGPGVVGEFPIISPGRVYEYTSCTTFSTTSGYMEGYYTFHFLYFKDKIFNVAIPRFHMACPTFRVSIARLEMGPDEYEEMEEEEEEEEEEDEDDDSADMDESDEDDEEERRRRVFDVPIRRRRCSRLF
Sequence of UniProt P11142 (P11142 whole entry, looked up): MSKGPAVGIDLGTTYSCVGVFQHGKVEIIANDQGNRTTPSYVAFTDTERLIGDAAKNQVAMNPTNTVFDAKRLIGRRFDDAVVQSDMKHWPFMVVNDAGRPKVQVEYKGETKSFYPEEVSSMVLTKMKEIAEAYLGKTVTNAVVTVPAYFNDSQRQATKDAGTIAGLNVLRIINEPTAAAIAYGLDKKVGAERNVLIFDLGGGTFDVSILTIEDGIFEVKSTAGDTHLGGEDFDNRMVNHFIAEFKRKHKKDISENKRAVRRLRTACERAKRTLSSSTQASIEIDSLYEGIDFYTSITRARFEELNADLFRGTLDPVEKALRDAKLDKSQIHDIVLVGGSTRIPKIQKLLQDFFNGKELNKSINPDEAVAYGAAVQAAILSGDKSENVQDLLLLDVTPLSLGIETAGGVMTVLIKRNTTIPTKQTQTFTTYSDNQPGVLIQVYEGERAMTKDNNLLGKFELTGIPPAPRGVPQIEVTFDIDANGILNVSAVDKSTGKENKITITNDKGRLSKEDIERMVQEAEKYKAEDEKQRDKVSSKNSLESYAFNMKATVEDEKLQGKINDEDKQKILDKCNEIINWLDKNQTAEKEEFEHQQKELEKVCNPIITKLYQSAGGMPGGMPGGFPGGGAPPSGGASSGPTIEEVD
Sequence of UniProt Q9ULT8 (Q9ULT8 whole entry, looked up): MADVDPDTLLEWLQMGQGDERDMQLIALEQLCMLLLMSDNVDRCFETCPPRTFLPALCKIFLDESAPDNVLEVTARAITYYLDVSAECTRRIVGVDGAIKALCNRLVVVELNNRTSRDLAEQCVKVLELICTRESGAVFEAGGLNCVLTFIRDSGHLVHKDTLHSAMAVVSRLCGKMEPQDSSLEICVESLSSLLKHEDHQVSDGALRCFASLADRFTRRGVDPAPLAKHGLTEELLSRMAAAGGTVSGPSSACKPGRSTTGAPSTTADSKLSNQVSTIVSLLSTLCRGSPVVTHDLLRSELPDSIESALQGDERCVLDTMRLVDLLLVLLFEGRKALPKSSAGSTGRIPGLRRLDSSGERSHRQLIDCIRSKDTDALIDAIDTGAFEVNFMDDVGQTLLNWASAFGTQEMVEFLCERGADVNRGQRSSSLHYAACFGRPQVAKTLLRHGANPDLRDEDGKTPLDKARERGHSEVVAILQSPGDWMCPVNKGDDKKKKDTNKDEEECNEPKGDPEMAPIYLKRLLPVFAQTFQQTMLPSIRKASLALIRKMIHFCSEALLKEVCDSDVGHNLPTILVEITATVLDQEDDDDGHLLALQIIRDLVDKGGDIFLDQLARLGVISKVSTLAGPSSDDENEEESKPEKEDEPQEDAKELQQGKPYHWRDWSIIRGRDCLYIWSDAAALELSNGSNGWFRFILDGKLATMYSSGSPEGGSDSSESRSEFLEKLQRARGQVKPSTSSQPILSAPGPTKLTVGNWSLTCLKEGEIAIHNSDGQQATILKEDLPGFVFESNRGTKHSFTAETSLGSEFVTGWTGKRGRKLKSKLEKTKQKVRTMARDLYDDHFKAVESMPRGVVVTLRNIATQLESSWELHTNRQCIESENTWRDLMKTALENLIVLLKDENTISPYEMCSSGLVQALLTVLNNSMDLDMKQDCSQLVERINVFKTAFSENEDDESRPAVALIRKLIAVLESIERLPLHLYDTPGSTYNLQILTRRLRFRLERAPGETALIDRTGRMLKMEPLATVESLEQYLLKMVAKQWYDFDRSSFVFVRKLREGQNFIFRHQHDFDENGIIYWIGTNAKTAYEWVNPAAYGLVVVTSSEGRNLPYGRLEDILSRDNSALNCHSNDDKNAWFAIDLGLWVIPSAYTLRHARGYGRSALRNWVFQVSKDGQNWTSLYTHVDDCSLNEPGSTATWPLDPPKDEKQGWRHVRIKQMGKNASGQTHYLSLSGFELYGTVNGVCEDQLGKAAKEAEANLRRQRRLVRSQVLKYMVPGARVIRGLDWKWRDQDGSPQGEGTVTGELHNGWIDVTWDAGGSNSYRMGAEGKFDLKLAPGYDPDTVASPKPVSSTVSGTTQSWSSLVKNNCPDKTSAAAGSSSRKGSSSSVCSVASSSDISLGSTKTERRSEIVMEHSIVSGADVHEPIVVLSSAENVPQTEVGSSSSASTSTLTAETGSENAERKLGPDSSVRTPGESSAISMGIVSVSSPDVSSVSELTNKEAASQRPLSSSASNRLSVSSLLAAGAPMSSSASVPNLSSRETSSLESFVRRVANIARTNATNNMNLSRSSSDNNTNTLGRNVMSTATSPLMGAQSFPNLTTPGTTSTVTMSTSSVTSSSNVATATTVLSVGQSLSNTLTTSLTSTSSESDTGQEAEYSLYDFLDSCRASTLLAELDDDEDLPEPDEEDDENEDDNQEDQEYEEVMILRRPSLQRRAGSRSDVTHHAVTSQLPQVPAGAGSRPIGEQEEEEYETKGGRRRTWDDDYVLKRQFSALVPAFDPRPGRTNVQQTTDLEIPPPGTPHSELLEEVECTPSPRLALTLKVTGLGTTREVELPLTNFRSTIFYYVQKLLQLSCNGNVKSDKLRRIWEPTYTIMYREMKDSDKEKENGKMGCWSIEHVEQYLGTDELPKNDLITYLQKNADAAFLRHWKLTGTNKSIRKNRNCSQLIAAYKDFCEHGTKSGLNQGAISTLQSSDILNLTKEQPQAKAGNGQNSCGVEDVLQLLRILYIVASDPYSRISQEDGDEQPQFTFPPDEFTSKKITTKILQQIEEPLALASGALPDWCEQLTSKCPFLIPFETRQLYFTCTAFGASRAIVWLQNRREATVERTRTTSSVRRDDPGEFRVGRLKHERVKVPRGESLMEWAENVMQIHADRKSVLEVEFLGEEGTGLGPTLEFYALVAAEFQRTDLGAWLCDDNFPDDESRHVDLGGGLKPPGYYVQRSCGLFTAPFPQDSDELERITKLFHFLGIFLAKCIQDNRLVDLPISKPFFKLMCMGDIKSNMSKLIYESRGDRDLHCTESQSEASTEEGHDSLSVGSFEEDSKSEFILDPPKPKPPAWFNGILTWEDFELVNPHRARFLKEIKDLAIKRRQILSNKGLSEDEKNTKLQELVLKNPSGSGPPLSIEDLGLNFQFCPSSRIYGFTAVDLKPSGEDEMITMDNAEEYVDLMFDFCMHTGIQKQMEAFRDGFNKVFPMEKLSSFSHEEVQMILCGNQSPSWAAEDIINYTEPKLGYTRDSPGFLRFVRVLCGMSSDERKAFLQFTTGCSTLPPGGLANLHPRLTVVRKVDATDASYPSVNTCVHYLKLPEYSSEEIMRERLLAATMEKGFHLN
Sequence of UniProt P60520 (P60520 whole entry, looked up): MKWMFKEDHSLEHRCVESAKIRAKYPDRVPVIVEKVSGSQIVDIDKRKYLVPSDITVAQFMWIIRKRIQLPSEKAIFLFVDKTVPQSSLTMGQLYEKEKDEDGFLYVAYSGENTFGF

Compound in one assay: CC1=C(C=C(C=C1)NC(=O)C2=CC(=CC=C2)N(C)C)NC(=O)C3=CC=C(C=C3)O
The assay is described as follows: log2 fold change, soluble protein after heating vs DMSO (PISA); higher = thermal stabilisation; K562 cells, 10 uM, 30 min; active = over 0.2 and 3.5 SD of the protein, either way, in both replicates (recomputed). Summed up:
(§1)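 K562 cells at 2×10^6 cells/mL were given 10 μM compound for 30 min. Aliquots then went through 3 min of heating across 48°C-58°C, were pooled, and were extracted in PBS with 0.5% NP-40 at 4°C, and the supernatant after 21,000xg for 90 min was quantified by TMTpro 16plex LC-MS/MS with channel sums equalised. Thermal stability relative to control samples, from duplicates, is given as log2 fold change.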
As to GIGYF2 (UniProt Q6Y7W6), the log2 fold change was 0.058.
Turning to HSPA8 (UniProt P11142), the log2 fold change was 0.005.
Turning to FNTA (UniProt P49354), the log2 fold change was -0.009.
With HOMER1 (UniProt Q86YM7), the log2 fold change is -0.059.
GTF2A1 (UniProt P52655): the log2 fold change is -0.05.
In the case of GNG5 (UniProt P63218), the log2 fold change was -0.17.
As for FYB1 isoform 3 (UniProt O15117), the log2 fold change is 0.063.
In the case of GDPD1 (UniProt Q8N9F7), the log2 fold change was -0.135.
As for FNTB (UniProt P49356), the log2 fold change is -0.058.
Turning to HECTD1 (UniProt Q9ULT8), the log2 fold change was -0.068.
Consider GGA2 (UniProt Q9UJY4), for which the log2 fold change was 0.033.
On the same count and under the same terms, for GCDH (UniProt Q92947) the value was -0.004.
GABARAPL2 (UniProt P60520): the log2 fold change is 0.023.
Regarding GNB2 (UniProt P62879), the log2 fold change was 0.018.
For FBXO3 (UniProt Q9UK99), the log2 fold change is -0.08.
As to FKBP7 (UniProt Q9Y680), the log2 fold change is 0.001.
On the same count and under the same terms, for GALNT4 (UniProt Q8N4A0) the value was 0.017; for HMOX2 (UniProt P30519), -0.06; for ICAM1 (UniProt P05362), 0.016.
Still for that read-out and setting: the figure for GDI1 (UniProt P31150) is 0.012.
Take FANCD2 isoform 1 (UniProt Q9BXW9): the log2 fold change was -0.007.
GBF1 (UniProt Q92538): the log2 fold change is -0.071.
Same read-out and setting: the figure for GAGE12F (UniProt P0CL80) is -0.035.
As to IFT80 isoform 3 (UniProt Q9P2H3), the log2 fold change was 0.038.
Consider FBXO42 (UniProt Q6P3S6), for which the log2 fold change was 0.164.
For the target HMGN2 (UniProt P05204), the log2 fold change was 0.097.
As to HADHA (UniProt P40939), the log2 fold change was -0.203.
Same read-out and setting: for HEATR5B (UniProt Q9P2D3) the value was 0.005; for GLIPR2 (UniProt Q9H4G4), -0.152.
The same measure, in the same setting: the figure for GNS (UniProt P15586) is 0.112; for HIP1R (UniProt O75146) it is -0.053; for HADHB (UniProt P55084) it is -0.248.
As to GSTP1 (UniProt P09211), the log2 fold change is -0.003.
For FECH isoform 2 (UniProt P22830), the log2 fold change is 0.162.
As to GTF2H3 (UniProt Q13889), the log2 fold change is -0.008.

Compound in a further assay: CC1=CC=C(C=C1)SC2=C3C=C(SC3=CN=C2)C(=O)N
The description is as above. Summed up: as §1
As for GIGYF2 (UniProt Q6Y7W6), the log2 fold change was 0.01.
Still for that read-out and setting: the figure for HSPA8 (UniProt P11142) is -0.025; for FNTA (UniProt P49354) it is 0.048; for HOMER1 (UniProt Q86YM7) it is -0.009.
As to GTF2A1 (UniProt P52655), the log2 fold change was -0.023.
With GNG5 (UniProt P63218), the log2 fold change was -0.02.
As to FYB1 isoform 3 (UniProt O15117), the log2 fold change was 0.093.
Take GDPD1 (UniProt Q8N9F7): the log2 fold change is 0.022.
On to FNTB (UniProt P49356), for which the log2 fold change is 0.
As for HECTD1 (UniProt Q9ULT8), the log2 fold change was 0.144.
Take GGA2 (UniProt Q9UJY4): the log2 fold change is -0.047.
In the case of GCDH (UniProt Q92947), the log2 fold change was 0.014.
Regarding GABARAPL2 (UniProt P60520), the log2 fold change is 0.067.
As to GNB2 (UniProt P62879), the log2 fold change was -0.053.
For the target FBXO3 (UniProt Q9UK99), the log2 fold change is 0.
On to FKBP7 (UniProt Q9Y680), for which the log2 fold change is -0.034.
On the same count and under the same terms, for GALNT4 (UniProt Q8N4A0) the value was -0.029.
As for HMOX2 (UniProt P30519), the log2 fold change was 0.036.
On to ICAM1 (UniProt P05362), for which the log2 fold change is 0.033.
For GDI1 (UniProt P31150), the log2 fold change was -0.003.
As to FANCD2 isoform 1 (UniProt Q9BXW9), the log2 fold change was 0.027.
As to GBF1 (UniProt Q92538), the log2 fold change was -0.012.
With GAGE12F (UniProt P0CL80), the log2 fold change was 0.006.
Take IFT80 isoform 3 (UniProt Q9P2H3): the log2 fold change was 0.004.
The same measure, in the same setting: for FBXO42 (UniProt Q6P3S6) the value was -0.038.
For HMGN2 (UniProt P05204), the log2 fold change is -0.038.
The same measure, in the same setting: the figure for HADHA (UniProt P40939) is 0; for HEATR5B (UniProt Q9P2D3) it is 0.03.
Still for that read-out and setting: for GLIPR2 (UniProt Q9H4G4) the value was -0.054; for GNS (UniProt P15586), 0.044; for HIP1R (UniProt O75146), 0.003.
HADHB (UniProt P55084): the log2 fold change is -0.002.
As to GSTP1 (UniProt P09211), the log2 fold change is 0.008.
As for FECH isoform 2 (UniProt P22830), the log2 fold change was -0.16.
For the target GTF2H3 (UniProt Q13889), the log2 fold change was -0.024.
